# Measurements from publication PMC7862700, “An all-to-all approach to the identification of sequence-specific readers for epigenetic DNA modifications on cytosine”.
# Assays:
# Experiment in all cases: DAPPL (digital affinity profiling via proximity ligation, sequencing); 10 mM Tris-HCl pH 7.5, 50 mM NaCl, 1 mM DTT, 4% glycerol, room temperature, 30 min; GST-TFs on glutathione beads, 16-mer random dsDNA library, 0.1% formaldehyde crosslink after washing; high values mean tight binding
# Conditions in all cases: protein: recombinant; tags: N-terminal GST; dsDNA, one strand shown
# [1] = biological target: T1, FLI1 (Homo sapiens, UniProt Q01543 1-452)
# T1 sequence: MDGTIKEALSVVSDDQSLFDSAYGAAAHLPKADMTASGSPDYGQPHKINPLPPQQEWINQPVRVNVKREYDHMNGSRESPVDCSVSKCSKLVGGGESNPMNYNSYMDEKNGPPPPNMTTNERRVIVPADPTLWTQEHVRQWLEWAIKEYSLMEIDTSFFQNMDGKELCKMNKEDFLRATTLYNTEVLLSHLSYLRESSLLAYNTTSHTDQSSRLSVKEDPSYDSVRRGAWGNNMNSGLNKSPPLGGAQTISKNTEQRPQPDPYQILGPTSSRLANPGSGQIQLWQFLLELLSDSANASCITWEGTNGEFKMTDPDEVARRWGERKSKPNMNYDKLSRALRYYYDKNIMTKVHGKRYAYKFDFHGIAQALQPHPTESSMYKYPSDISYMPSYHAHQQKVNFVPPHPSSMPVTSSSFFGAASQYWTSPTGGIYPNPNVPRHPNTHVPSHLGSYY
# Outline: (§1)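 Beads coated with glutathione captured GST-fused human transcription factors that had been expressed in yeast, and the factors were then given DNA barcodes and pooled with a tag-only sample. The pools were incubated with 200 nmole of a random double-stranded 16-mer DNA library in Tris/NaCl/DTT/glycerol buffer for 30 min at room temperature, washed, crosslinked with 0.1% formaldehyde and proximity-ligated with BsaI/T4 ligase at 37 °C for 1 h. PCR amplification and Illumina NextSeq500 sequencing came last. Binding signal is each hexamer's read frequency for a factor divided by its frequency for the tag-only sample.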
# [2] = biological target: T2, ELK1 (Homo sapiens, UniProt P19419 1-428)
# T2 sequence: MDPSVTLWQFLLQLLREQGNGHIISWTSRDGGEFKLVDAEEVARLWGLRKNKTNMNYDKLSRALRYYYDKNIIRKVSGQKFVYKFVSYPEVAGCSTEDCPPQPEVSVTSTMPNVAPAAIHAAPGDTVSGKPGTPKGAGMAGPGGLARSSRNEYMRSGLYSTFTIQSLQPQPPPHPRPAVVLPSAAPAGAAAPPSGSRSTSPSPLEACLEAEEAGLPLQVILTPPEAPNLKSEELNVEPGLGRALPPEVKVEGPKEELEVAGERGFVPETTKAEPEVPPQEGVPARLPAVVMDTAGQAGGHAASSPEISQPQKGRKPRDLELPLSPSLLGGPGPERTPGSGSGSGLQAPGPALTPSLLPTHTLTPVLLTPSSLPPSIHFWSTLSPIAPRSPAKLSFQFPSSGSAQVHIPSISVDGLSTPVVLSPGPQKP
# Outline: as §1
# [3] = biological target: T3, GABPA (Homo sapiens, UniProt Q06546 1-454)
# T3 sequence: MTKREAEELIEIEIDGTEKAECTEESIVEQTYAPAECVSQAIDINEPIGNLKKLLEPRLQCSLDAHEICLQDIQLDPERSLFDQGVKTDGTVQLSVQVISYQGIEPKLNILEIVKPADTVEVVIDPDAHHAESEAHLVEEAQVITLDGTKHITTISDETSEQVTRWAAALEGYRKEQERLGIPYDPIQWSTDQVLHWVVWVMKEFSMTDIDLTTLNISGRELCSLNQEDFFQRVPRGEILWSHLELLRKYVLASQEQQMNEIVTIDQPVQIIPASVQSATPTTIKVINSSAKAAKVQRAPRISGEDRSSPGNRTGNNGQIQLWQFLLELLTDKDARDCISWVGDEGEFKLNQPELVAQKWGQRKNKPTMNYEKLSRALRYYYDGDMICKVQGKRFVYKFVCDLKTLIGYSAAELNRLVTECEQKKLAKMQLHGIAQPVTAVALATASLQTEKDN
# Outline: as §1
# [4] = biological target: T4, ERG (Homo sapiens, UniProt P11308 1-479)
# T4 sequence: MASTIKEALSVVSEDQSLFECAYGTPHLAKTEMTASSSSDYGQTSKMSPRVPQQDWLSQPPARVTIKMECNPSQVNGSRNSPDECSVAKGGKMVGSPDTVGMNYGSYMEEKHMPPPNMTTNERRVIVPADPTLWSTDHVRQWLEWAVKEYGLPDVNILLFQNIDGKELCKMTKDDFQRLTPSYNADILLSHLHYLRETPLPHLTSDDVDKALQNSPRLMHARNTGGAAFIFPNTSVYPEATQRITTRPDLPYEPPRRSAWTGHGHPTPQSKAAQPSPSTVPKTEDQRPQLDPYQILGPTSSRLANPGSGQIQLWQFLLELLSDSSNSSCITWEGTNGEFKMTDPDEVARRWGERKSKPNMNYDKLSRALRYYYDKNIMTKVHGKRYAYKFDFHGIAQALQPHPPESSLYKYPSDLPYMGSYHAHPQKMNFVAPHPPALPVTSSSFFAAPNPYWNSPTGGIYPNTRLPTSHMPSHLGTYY
# Outline: as §1
# [5] = biological target: ELF1 (Homo sapiens, UniProt P32519 1-619)
# Sequence of ELF1 (P32519 whole entry): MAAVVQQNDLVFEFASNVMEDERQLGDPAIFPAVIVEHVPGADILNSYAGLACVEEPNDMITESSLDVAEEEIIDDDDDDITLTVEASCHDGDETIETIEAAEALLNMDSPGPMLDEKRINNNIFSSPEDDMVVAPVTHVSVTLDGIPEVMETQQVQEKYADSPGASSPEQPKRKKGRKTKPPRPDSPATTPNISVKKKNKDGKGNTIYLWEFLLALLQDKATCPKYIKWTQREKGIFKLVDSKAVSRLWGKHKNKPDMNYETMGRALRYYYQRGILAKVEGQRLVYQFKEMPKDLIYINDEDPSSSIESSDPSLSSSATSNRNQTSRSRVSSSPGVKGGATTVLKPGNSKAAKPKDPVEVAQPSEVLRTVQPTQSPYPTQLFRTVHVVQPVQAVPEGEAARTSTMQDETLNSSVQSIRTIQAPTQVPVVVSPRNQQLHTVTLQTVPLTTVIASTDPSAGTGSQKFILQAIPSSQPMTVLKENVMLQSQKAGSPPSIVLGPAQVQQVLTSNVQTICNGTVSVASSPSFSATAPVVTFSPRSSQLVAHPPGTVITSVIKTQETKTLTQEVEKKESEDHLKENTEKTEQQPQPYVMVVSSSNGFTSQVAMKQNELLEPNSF
# Outline: as §1
# [6] = biological target: T5, EHF (Homo sapiens, UniProt Q9NZC4 1-300)
# T5 sequence: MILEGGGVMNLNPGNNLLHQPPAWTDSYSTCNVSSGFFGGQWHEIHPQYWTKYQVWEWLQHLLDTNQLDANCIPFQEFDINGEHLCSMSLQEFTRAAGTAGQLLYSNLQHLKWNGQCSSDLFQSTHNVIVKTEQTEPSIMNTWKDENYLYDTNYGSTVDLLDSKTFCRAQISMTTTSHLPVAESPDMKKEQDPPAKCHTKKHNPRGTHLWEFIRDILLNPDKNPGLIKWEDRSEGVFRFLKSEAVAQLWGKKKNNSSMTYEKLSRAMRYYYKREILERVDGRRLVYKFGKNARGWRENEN
# Outline: as §1
# [7] = biological target: SPI1 (Homo sapiens, UniProt P17947 1-270)
# Outline: as §1
# [8] = biological target: SPIB (Homo sapiens, UniProt Q01892 1-262)
# Sequence of SPIB (Q01892 whole entry): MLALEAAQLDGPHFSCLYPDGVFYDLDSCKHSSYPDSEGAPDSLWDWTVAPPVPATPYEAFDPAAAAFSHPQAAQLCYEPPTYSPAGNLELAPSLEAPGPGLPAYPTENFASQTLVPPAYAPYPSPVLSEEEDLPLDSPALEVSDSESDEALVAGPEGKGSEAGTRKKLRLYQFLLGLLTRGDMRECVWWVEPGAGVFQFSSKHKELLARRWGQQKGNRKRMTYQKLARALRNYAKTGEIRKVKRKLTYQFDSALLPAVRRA
# Outline: as §1
# [9] = biological target: T6, ELK3 (Homo sapiens, UniProt P41970 1-407)
# T6 sequence: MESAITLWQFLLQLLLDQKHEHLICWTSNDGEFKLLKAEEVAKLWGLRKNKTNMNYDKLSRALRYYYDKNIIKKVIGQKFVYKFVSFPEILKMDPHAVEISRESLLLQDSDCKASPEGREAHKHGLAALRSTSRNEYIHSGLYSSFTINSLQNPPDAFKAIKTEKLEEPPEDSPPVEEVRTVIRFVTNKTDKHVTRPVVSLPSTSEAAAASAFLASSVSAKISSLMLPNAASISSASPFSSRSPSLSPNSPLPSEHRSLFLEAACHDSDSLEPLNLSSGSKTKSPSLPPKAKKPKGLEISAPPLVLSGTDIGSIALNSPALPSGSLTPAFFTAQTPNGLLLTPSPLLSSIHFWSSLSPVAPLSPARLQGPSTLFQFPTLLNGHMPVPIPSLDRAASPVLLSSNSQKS
# Outline: as §1
sequence,measurement,setting,value
AATTGA,binding signal,[1],"1.18 fold enrichment (6-mer frequency, TF over GST control)"
same,binding signal,[2],"1.19 fold enrichment (6-mer frequency, TF over GST control)"
same,binding signal,[3],"1.2 fold enrichment (6-mer frequency, TF over GST control)"
same,binding signal,[4],"1.16 fold enrichment (6-mer frequency, TF over GST control)"
same,binding signal,[5],"1.15 fold enrichment (6-mer frequency, TF over GST control)"
same,binding signal,[6],"1.25 fold enrichment (6-mer frequency, TF over GST control)"
same,binding signal,[7],"1.16 fold enrichment (6-mer frequency, TF over GST control)"
same,binding signal,[8],"1.2 fold enrichment (6-mer frequency, TF over GST control)"
same,binding signal,[9],"1.27 fold enrichment (6-mer frequency, TF over GST control)"
